Here are results for nine molecules from PubChem BioAssay (NCI).

This is part of a sample that, as a whole, favours compounds with a hit. Of some 79,000 tested, about 15% had one in any assay. Unmarked numbers belong to inactive results. Calls of active or inactive are those of the source. Cut-off read from the data, not from the text of the source: active = growth inhibition above about 70%; inactive = the rest.

The nature of experiment [1]: NCI Yeast Anticancer Drug Screen. Data for the rad50 strain (AID 155).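 Note: 0% = growth of vehicle-only cultures of the same strain.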 To be noted: S. cerevisiae rad50 strain growth inhibition, hits give high values. A digest of the protocol:
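Relative growth inhibition (compound vs vehicle) was measured in yeast with a defined repair-gene alteration.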

Experiment [2] in a line: NCI Yeast Anticancer Drug Screen. Data for the mec2-1 strain (AID 157). The note with it: S. cerevisiae mec2-1 strain, hits give high values. A digest of the protocol: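 Each compound was tested on mec2-1 yeast, a strain altered in DNA damage repair or cell cycle control. Growth inhibition is reported relative to vehicle.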
Experiment [3] can be described thus: NCI Yeast Anticancer Drug Screen. Data for the sgs1 mgt1 strain (AID 161).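 Note: 0% = growth of cultures given vehicle only.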 To be noted: S. cerevisiae sgs1 mgt1 strain, hits give high values. In outline: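 Read-out: growth inhibition vs vehicle controls. Cells: mutant yeast strain deficient in DNA damage repair.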
The nature of experiment [4]: NCI Yeast Anticancer Drug Screen. Data for the cln2 rad14 strain (AID 165).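 Note: 0% = growth equal to vehicle treated cultures.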 The note with it: S. cerevisiae cln2 rad14 strain, hits give high values. A digest of the protocol: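 Test compounds were added to cln2 rad14 yeast cultures; inhibition of growth was then determined by comparison with vehicle treatment.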
Experiment [5] can be described thus: NCI Yeast Anticancer Drug Screen. Data for the bub3 strain (AID 167). The note with it: S. cerevisiae bub3 mutant strain, hits give high values. In outline:
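Screening used yeast with an engineered genetic alteration affecting cell cycle control. Compound-exposed cultures were compared with vehicle cultures, and reduced growth was taken as inhibition.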

Experiment [6] is described as follows: NCI Yeast Anticancer Drug Screen. Data for the mlh1 rad18 strain (AID 175). To be noted: S. cerevisiae mlh1 rad18 strain growth inhibition, hits give high values. A digest of the protocol: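 Inhibition values reflect reduced growth of mutant yeast versus vehicle-treated controls following compound exposure; the mutations affect DNA damage repair.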
Setting [7] is: at 5.0 µM (retest, dose inferred, filed as 0.5).
Where [8] appears, read: at 50.0 µM (retest, dose inferred, filed as 5.0).

As for `CC(=O)Oc1cc2c(=O)oc3c(OC(C)=O)c(OC(C)=O)c(OC(C)=O)c4c(=O)oc(c1OC(C)=O)c2c34`, the growth inhibition was 40% in experiment [1] (setting [7]); 58% in experiment [1] (setting [8]); 89.5% (active) in experiment [1] (at 50.0 µM); 41% in experiment [2] (setting [7]); 48% in experiment [2] (setting [8]); 76.6% (active) in experiment [2] (at 50.0 µM). Further, the growth inhibition in experiment [3] (setting [7]) was 37%; in experiment [3] (setting [8]), 61%; in experiment [3] (at 50.0 µM) it was 87.2% (active); in experiment [4] (setting [7]) it was 20%; in experiment [4] (setting [8]), 40%; in experiment [4] (at 50.0 µM), 73.8% (active). Also, the growth inhibition in experiment [5] (setting [7]) was 45%; in experiment [5] (setting [8]), 71% (active); in experiment [5] (at 50.0 µM), 88.3% (active); in experiment [6] (setting [7]), 39%; in experiment [6] (setting [8]) it was 45%; in experiment [6] (at 50.0 µM), 88.2% (active).
Turning to `CC([NH-])C(=O)O.[Cu+2].[NH-]C(Cc1cnc[nH]1)C(=O)O` (centres undefined), the growth inhibition is -8% in experiment [1] (setting [7]); 7% in experiment [1] (setting [8]); 98.9% (active) in experiment [1] (at 50.0 µM); -4% in experiment [2] (setting [7]); 0% in experiment [2] (setting [8]); 99.3% (active) in experiment [2] (at 50.0 µM). Also, the growth inhibition in experiment [3] (setting [7]) is -3%; in experiment [3] (setting [8]), 1%; in experiment [3] (at 50.0 µM), 98.7% (active); in experiment [4] (setting [7]), 4%; in experiment [4] (setting [8]), 12%; in experiment [4] (at 50.0 µM), 96% (active). Further, the growth inhibition in experiment [5] (setting [7]) was -5%; in experiment [5] (setting [8]), -1%; in experiment [5] (at 50.0 µM), 99% (active); in experiment [6] (setting [7]), -7%; in experiment [6] (setting [8]), 2%; in experiment [6] (at 50.0 µM), 98.7% (active).
Take `COc1ccc(Cc2c3ccccc3cc[n+]2C)cc1Oc1ccc(Cc2c3ccccc3cc[n+]2C)cc1`: the growth inhibition is 2% in experiment [1] (setting [7]); 87% (active) in experiment [1] (setting [8]); 51.5% in experiment [1] (at 50.0 µM); -1% in experiment [2] (setting [7]); 92% (active) in experiment [2] (setting [8]); 43.8% in experiment [2] (at 50.0 µM). Further, the growth inhibition in experiment [3] (setting [7]) was 2%; in experiment [3] (setting [8]) it was 93% (active); in experiment [3] (at 50.0 µM), 76.5% (active); in experiment [4] (setting [7]), -14%; in experiment [4] (setting [8]), 84% (active); in experiment [4] (at 50.0 µM), -26.7%. The growth inhibition in experiment [5] (setting [7]) was -2%; in experiment [5] (setting [8]), 96% (active); in experiment [5] (at 50.0 µM), 40.9%.
As for `Cn1c(=O)c2c3oc(=O)cc(O)c3c(=O)n3c4ccccc4n(c1=O)c23`, the growth inhibition in experiment [1] (setting [7]) was 38%; in experiment [1] (setting [8]), 83% (active); in experiment [1] (at 50.0 µM) it was 74.8% (active); in experiment [2] (setting [7]), 29%; in experiment [2] (setting [8]), 69%; in experiment [2] (at 50.0 µM) it was 19.9%. The growth inhibition was 35% in experiment [3] (setting [7]); 86% (active) in experiment [3] (setting [8]); 45% in experiment [3] (at 50.0 µM); 34% in experiment [4] (setting [7]); 45% in experiment [4] (setting [8]); 42.5% in experiment [4] (at 50.0 µM). Further, the growth inhibition in experiment [5] (setting [7]) was 31%; in experiment [5] (setting [8]), 75% (active); in experiment [5] (at 50.0 µM) it was 42.3%; in experiment [6] (setting [7]), 53%; in experiment [6] (setting [8]) it was 92% (active); in experiment [6] (at 50.0 µM), 42.1%.
For `CN1C=C(C#N)CCC1Sc1ccc(Cl)cc1` (centres undefined), the growth inhibition is -7% in experiment [1] (setting [7]); 38% in experiment [1] (setting [8]); 58.1% in experiment [1] (at 50.0 µM); 5% in experiment [2] (setting [7]); 65% in experiment [2] (setting [8]); 58.6% in experiment [2] (at 50.0 µM). In addition, the growth inhibition in experiment [3] (setting [7]) is 3%; in experiment [3] (setting [8]), 54%; in experiment [3] (at 50.0 µM), 92.6% (active); in experiment [4] (setting [7]), -3%; in experiment [4] (setting [8]) it was 11%; in experiment [4] (at 50.0 µM), 76.8% (active). Moreover, the growth inhibition in experiment [5] (setting [7]) is -4%; in experiment [5] (setting [8]) it was 60%; in experiment [5] (at 50.0 µM) it was 59.3%; in experiment [6] (setting [7]), 22%; in experiment [6] (setting [8]) it was 82% (active); in experiment [6] (at 50.0 µM), 86.9% (active).
Turning to `CCOC(=O)C(/C=N\C(=S)Nc1c(CC)cccc1C(C)(C)C)=C(/O)c1ccccc1`, the growth inhibition in experiment [1] (setting [7]) was 7%; in experiment [1] (setting [8]), 61%; in experiment [1] (at 50.0 µM) it was 51.5%; in experiment [2] (setting [7]) it was 0%; in experiment [2] (setting [8]), 46%; in experiment [2] (at 50.0 µM) it was 49%. The growth inhibition in experiment [3] (setting [7]) was 17%; in experiment [3] (setting [8]), 35%; in experiment [3] (at 50.0 µM), 64.5%; in experiment [4] (setting [7]), -13%; in experiment [4] (setting [8]), 43%; in experiment [4] (at 50.0 µM) it was 67.2%. Also, the growth inhibition is -8% in experiment [5] (setting [7]); 73% (active) in experiment [5] (setting [8]); 55.6% in experiment [5] (at 50.0 µM); 4% in experiment [6] (setting [7]); 48% in experiment [6] (setting [8]); 63% in experiment [6] (at 50.0 µM).
Regarding `COC(=O)N/N=C(\C)C(CN1CCOCC1)C(c1ccccc1)c1cc2ccccc2oc1=O` (centres undefined), the growth inhibition was 10% in experiment [1] (setting [7]); 57% in experiment [1] (setting [8]); -0.75% in experiment [1] (at 50.0 µM); -4% in experiment [2] (setting [7]); 56% in experiment [2] (setting [8]); 7.15% in experiment [2] (at 50.0 µM). The growth inhibition in experiment [3] (setting [7]) is 14%; in experiment [3] (setting [8]), 64%; in experiment [3] (at 50.0 µM) it was -5.55%; in experiment [4] (setting [7]), 14%; in experiment [4] (setting [8]) it was 70% (active); in experiment [4] (at 50.0 µM) it was 10.9%. Further, the growth inhibition was 21% in experiment [5] (setting [7]); 74% (active) in experiment [5] (setting [8]); 8.15% in experiment [5] (at 50.0 µM); 7% in experiment [6] (setting [7]); 61% in experiment [6] (setting [8]); 2.25% in experiment [6] (at 50.0 µM).
On to `Cc1cc(NCCCN(C)C)c2cc3ccc4cccc5ccc(c2n1)c3c45`, for which the growth inhibition was 1% in experiment [1] (setting [7]); 54% in experiment [1] (setting [8]); 95.2% (active) in experiment [1] (at 50.0 µM); -12% in experiment [2] (setting [7]); 23% in experiment [2] (setting [8]); 90.4% (active) in experiment [2] (at 50.0 µM). In addition, the growth inhibition in experiment [3] (setting [7]) was -3%; in experiment [3] (setting [8]), 47%; in experiment [3] (at 50.0 µM), 94.8% (active); in experiment [4] (setting [7]), -2%; in experiment [4] (setting [8]) it was 25%; in experiment [4] (at 50.0 µM) it was 63.8%. Moreover, the growth inhibition was -2% in experiment [5] (setting [7]); 20% in experiment [5] (setting [8]); 94.5% (active) in experiment [5] (at 50.0 µM); -2% in experiment [6] (setting [7]); 58% in experiment [6] (setting [8]); 97.3% (active) in experiment [6] (at 50.0 µM).
With `CC(=O)OC1=C(CC(C)C)C(=O)c2ccccc2C1=O`, the growth inhibition in experiment [1] (setting [7]) is 7%; in experiment [1] (setting [8]), 67%; in experiment [1] (at 50.0 µM), 69.2%; in experiment [2] (setting [7]), 8%; in experiment [2] (setting [8]), 70% (active); in experiment [2] (at 50.0 µM), 59.2%. For the same molecule, the growth inhibition was 7% in experiment [3] (setting [7]); 88% (active) in experiment [3] (setting [8]); 78.6% (active) in experiment [3] (at 50.0 µM); 1% in experiment [4] (setting [7]); 55% in experiment [4] (setting [8]); 51% in experiment [4] (at 50.0 µM). Besides, the growth inhibition in experiment [5] (setting [7]) was 6%; in experiment [5] (setting [8]), 78% (active); in experiment [5] (at 50.0 µM), 56.6%; in experiment [6] (setting [7]), 20%; in experiment [6] (setting [8]), 85% (active); in experiment [6] (at 50.0 µM), 73.5% (active).
